Test results as given in PubChem BioAssay (NCI).
Several values for one entry are separate records, joined by “and”; a condition that tells them apart may be missing. Identical values can stand only once. This is part of a sample that, as a whole, favours compounds with a hit. Of some 79,000 tested, about 15% had one in any assay. Where a structure was tested more than once in an assay, its records may differ in their call. Activity calls are given as the source filed them. No stated cut-off is given here; in the data, active means growth inhibition above about 70%; inactive means the rest.

How the values were obtained:
[1] = NCI Yeast Anticancer Drug Screen. Data for the rad52 strain (AID 147);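 further: 0% = growth of vehicle-treated control cultures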; details: S. cerevisiae rad52 mutant growth inhibition, stronger effect = higher value
Outline: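 Screen used a yeast mutant impaired in DNA repair. After compound exposure, growth was measured. Values reflect inhibition compared with vehicle-treated cells.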

[2] = NCI Yeast Anticancer Drug Screen. Data for the wt1 strain (AID 149);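 further: 0% = growth of vehicle-treated wt1 cultures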; details: S. cerevisiae wt1 strain (SPY 50644) growth inhibition, stronger effect = higher value
Outline: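 Compounds are added to wt1 yeast cultures. Growth is then measured. Inhibition is expressed relative to vehicle-treated controls.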

[3] = NCI Yeast Anticancer Drug Screen. Data for the rad50EPP+ strain (AID 151);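 further: 0% = growth of vehicle-treated control cultures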; details: S. cerevisiae rad50 mutant strain, stronger effect = higher value
Outline: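 Exposing the rad50EPP+ strain to each compound, growth was compared with vehicle-only cultures to give inhibition.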

[4] = NCI Yeast Anticancer Drug Screen. Data for the mgt1 strain (AID 153); details: S. cerevisiae mgt1 mutant growth inhibition, stronger effect = higher value
Outline: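 Genetically defined yeast (mgt1) treated with compound; inhibition of growth expressed against vehicle-treated controls.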

[5] = NCI Yeast Anticancer Drug Screen. Data for the rad50 strain (AID 155);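 further: 0% = growth of vehicle-only cultures of the same strain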; details: S. cerevisiae rad50 strain growth inhibition, stronger effect = higher value
Outline: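 Inhibition values express reduced yeast growth in compound-treated cultures relative to vehicle-treated controls.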

[6] = NCI Yeast Anticancer Drug Screen. Data for the mec2-1 strain (AID 157); details: S. cerevisiae mec2-1 strain, stronger effect = higher value
Outline: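 Readout is yeast growth inhibition, normalised to vehicle-treated controls, in the mec2-1 strain exposed to compound.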

[7] = NCI Yeast Anticancer Drug Screen. Data for the rad14 strain (AID 159);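 further: 0% = growth of vehicle-treated control cultures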; details: S. cerevisiae rad14 strain growth inhibition, stronger effect = higher value
Outline: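 A mutant yeast strain defective in DNA damage repair is treated with compound; inhibition of its growth is scored against untreated, vehicle-exposed cultures.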

[8] = NCI Yeast Anticancer Drug Screen. Data for the sgs1 mgt1 strain (AID 161);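 further: 0% = growth of cultures given vehicle only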; details: S. cerevisiae sgs1 mgt1 strain, stronger effect = higher value
Outline: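 Yeast cells carrying a defined DNA-repair defect were exposed to test compounds. Growth inhibition was measured relative to vehicle-treated controls.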

[9] = NCI Yeast Anticancer Drug Screen. Data for the CLN2oe strain (AID 163);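 further: 0% = growth of vehicle-only control cultures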; details: S. cerevisiae CLN2oe strain, stronger effect = higher value
Outline: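 Values reflect how much compound exposure reduced yeast growth, referenced to vehicle-exposed cells. Assay organism is a strain with a defined genetic change affecting cell-cycle control.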

[10] = NCI Yeast Anticancer Drug Screen. Data for the cln2 rad14 strain (AID 165);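 further: 0% = growth equal to vehicle treated cultures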; details: S. cerevisiae cln2 rad14 strain, stronger effect = higher value
Outline: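 Relative to vehicle controls, growth inhibition of compound-treated cln2 rad14 yeast was recorded.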

[11] = NCI Yeast Anticancer Drug Screen. Data for the bub3 strain (AID 167); details: S. cerevisiae bub3 mutant strain, stronger effect = higher value
Outline: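 Steps: expose the mutant yeast strain to compound; grow alongside vehicle-treated cultures; measure growth; express inhibition against the vehicle cultures.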

[12] = NCI Yeast Anticancer Drug Screen. Data for the wt2 strain (AID 169);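 further: 0% = growth of vehicle-treated yeast cultures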; details: S. cerevisiae wt2 strain growth inhibition, stronger effect = higher value
Outline: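 Values express reduction in yeast growth under compound treatment, referenced to vehicle-treated cells.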

[13] = NCI Yeast Anticancer Drug Screen. Data for the mlh1 strain (AID 171);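 further: 0% = growth of vehicle-treated control cultures of the same strain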; details: S. cerevisiae mlh1 strain growth inhibition, stronger effect = higher value
Outline: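 Steps: expose the defined-mutant yeast strain to compound; expose a parallel culture to vehicle; measure growth; express compound effect as inhibition relative to the vehicle culture.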

[14] = NCI Yeast Anticancer Drug Screen. Data for the sgs1 strain (AID 173);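 further: 0% = growth of vehicle-only control cultures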; details: S. cerevisiae sgs1 mutant, stronger effect = higher value
Outline: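 Treat defined-mutant yeast with compound; measure growth; calculate inhibition relative to vehicle-treated cells.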

[15] = NCI Yeast Anticancer Drug Screen. Data for the mlh1 rad18 strain (AID 175); details: S. cerevisiae mlh1 rad18 strain growth inhibition, stronger effect = higher value
Outline: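 Test agents were incubated with a yeast strain of defined genotype (DNA damage repair defect). Inhibition of growth was derived by comparison with vehicle-exposed cultures.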

[16] = NCI Yeast Anticancer Drug Screen. Data for the rad18 strain (AID 177); details: S. cerevisiae rad18 mutant growth inhibition, stronger effect = higher value
Outline: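 A genetically defined yeast mutant impaired in DNA damage repair was treated with test compounds, then its growth was measured against cultures receiving vehicle alone.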

[17] = at 5.0 µM (retest, dose inferred, filed as 0.5)
[18] = at 50.0 µM (retest, dose inferred, filed as 5.0)

Q: With Cc1nc2c(Br)cc(Br)cc2c(=O)n1-c1ccccc1NC1OCC(O)C(O)C1O (stereo not drawn) as the compound, how does the growth inhibition ([1]; at 1.2 µM) read?
A: Its growth inhibition is 1% (inactive).

Q: And the growth inhibition ([1]; at 3.7 µM)?
A: Its growth inhibition is 4% (inactive).

Q: What about the growth inhibition ([1]; at 11.0 µM) of the same compound?
A: Its growth inhibition is 25% (inactive).

Q: And the growth inhibition ([1]; at 33.0 µM)?
A: The growth inhibition was 44% (inactive).

Q: And the growth inhibition ([1]; at 100.0 µM)?
A: The growth inhibition was 97% (active).

Q: And the growth inhibition ([2]; at 1.2 µM)?
A: The growth inhibition was -50% (inactive).

Q: And the growth inhibition ([2]; at 3.7 µM)?
A: The growth inhibition was 3% (inactive).

Q: And the growth inhibition ([2]; at 11.0 µM)?
A: Its growth inhibition is 9% (inactive).

Q: And the growth inhibition ([2]; at 33.0 µM)?
A: The growth inhibition was 28% (inactive).

Q: And the growth inhibition ([2]; at 100.0 µM)?
A: Its growth inhibition is 93% (active).

Q: And the growth inhibition ([3]; at 1.2 µM)?
A: The growth inhibition was 37% (inactive).

Q: And the growth inhibition ([3]; at 3.7 µM)?
A: Its growth inhibition is 36% (inactive).

Q: And the growth inhibition ([3]; at 11.0 µM)?
A: The growth inhibition was 17% (inactive).

Q: What about the growth inhibition ([3]; at 33.0 µM) of the same compound?
A: Its growth inhibition is 20% (inactive).

Q: And the growth inhibition ([3]; at 100.0 µM)?
A: The growth inhibition was 8% (inactive).

Q: What about the growth inhibition ([4]; at 1.2 µM) of the same compound?
A: Its growth inhibition is 25% (inactive).

Q: What about the growth inhibition ([4]; at 3.7 µM) of the same compound?
A: Its growth inhibition is 21% (inactive).

Q: What about the growth inhibition ([4]; at 11.0 µM) of the same compound?
A: The growth inhibition was 20% (inactive).

Q: What about the growth inhibition ([4]; at 33.0 µM) of the same compound?
A: Its growth inhibition is 39% (inactive).

Q: And the growth inhibition ([4]; at 100.0 µM)?
A: Its growth inhibition is 97% (active).

Q: What about the growth inhibition ([5]; at 1.2 µM) of the same compound?
A: Its growth inhibition is 0% (inactive).

Q: And the growth inhibition ([5]; at 3.7 µM)?
A: The growth inhibition was 6% (inactive).

Q: What about the growth inhibition [5, 17] of the same compound?
A: The growth inhibition was 10% (inactive) and 17% (inactive).

Q: What about the growth inhibition ([5]; at 11.0 µM) of the same compound?
A: The growth inhibition was 18% (inactive).

Q: And the growth inhibition ([5]; at 33.0 µM)?
A: Its growth inhibition is 63% (inactive).

Q: And the growth inhibition [5, 18]?
A: Its growth inhibition is 74% (active) and 68% (inactive).

Q: And the growth inhibition ([5]; at 50.0 µM)?
A: Its growth inhibition is 94.5% (active) and 89.8% (active).

Q: And the growth inhibition ([5]; at 100.0 µM)?
A: Its growth inhibition is 96% (active).

Q: And the growth inhibition ([6]; at 1.2 µM)?
A: The growth inhibition was 7% (inactive).

Q: What about the growth inhibition ([6]; at 3.7 µM) of the same compound?
A: Its growth inhibition is 9% (inactive).

Q: What about the growth inhibition [6, 17] of the same compound?
A: Its growth inhibition is 10% (inactive) and 22% (inactive).

Q: And the growth inhibition ([6]; at 11.0 µM)?
A: Its growth inhibition is 14% (inactive).

Q: And the growth inhibition ([6]; at 33.0 µM)?
A: The growth inhibition was 38% (inactive).

Q: And the growth inhibition [6, 18]?
A: Its growth inhibition is 75% (active) and 23% (inactive).

Q: What about the growth inhibition ([6]; at 50.0 µM) of the same compound?
A: The growth inhibition was 70.8% (active) and 22.4% (inactive).

Q: What about the growth inhibition ([6]; at 100.0 µM) of the same compound?
A: The growth inhibition was 96% (active).

Q: What about the growth inhibition ([7]; at 1.2 µM) of the same compound?
A: Its growth inhibition is 2% (inactive).

Q: And the growth inhibition ([7]; at 3.7 µM)?
A: The growth inhibition was 4% (inactive).

Q: What about the growth inhibition ([7]; at 11.0 µM) of the same compound?
A: Its growth inhibition is 16% (inactive).

Q: And the growth inhibition ([7]; at 33.0 µM)?
A: Its growth inhibition is 39% (inactive).

Q: And the growth inhibition ([7]; at 100.0 µM)?
A: The growth inhibition was 94% (active).

Q: And the growth inhibition [8, 17]?
A: The growth inhibition was 12% (inactive) and 11% (inactive).

Q: What about the growth inhibition [8, 18] of the same compound?
A: Its growth inhibition is 13% (inactive) and 24% (inactive).

Q: What about the growth inhibition ([8]; at 50.0 µM) of the same compound?
A: The growth inhibition was 88.5% (active) and 61.5% (inactive).

Q: And the growth inhibition ([9]; at 1.2 µM)?
A: Its growth inhibition is 40% (inactive).

Q: And the growth inhibition ([9]; at 3.7 µM)?
A: The growth inhibition was 35% (inactive).

Q: And the growth inhibition ([9]; at 11.0 µM)?
A: Its growth inhibition is 44% (inactive).

Q: And the growth inhibition ([9]; at 33.0 µM)?
A: Its growth inhibition is 72% (active).

Q: What about the growth inhibition ([9]; at 100.0 µM) of the same compound?
A: Its growth inhibition is 97% (active).

Q: And the growth inhibition [10, 17]?
A: Its growth inhibition is 40% (inactive) and -2% (inactive).

Q: What about the growth inhibition [10, 18] of the same compound?
A: The growth inhibition was 95% (active) and 85% (active).

Q: What about the growth inhibition ([10]; at 50.0 µM) of the same compound?
A: The growth inhibition was 91.5% (active) and 60.1% (inactive).

Q: What about the growth inhibition ([11]; at 1.2 µM) of the same compound?
A: Its growth inhibition is 11% (inactive).

Q: And the growth inhibition ([11]; at 3.7 µM)?
A: Its growth inhibition is 5% (inactive).

Q: What about the growth inhibition [11, 17] of the same compound?
A: Its growth inhibition is 20% (inactive) and 14% (inactive).

Q: What about the growth inhibition ([11]; at 11.0 µM) of the same compound?
A: Its growth inhibition is 8% (inactive).

Q: What about the growth inhibition ([11]; at 33.0 µM) of the same compound?
A: Its growth inhibition is 47% (inactive).

Q: What about the growth inhibition [11, 18] of the same compound?
A: The growth inhibition was 92% (active) and 51% (inactive).

Q: And the growth inhibition ([11]; at 50.0 µM)?
A: Its growth inhibition is 97.2% (active) and 78.4% (active).

Q: What about the growth inhibition ([11]; at 100.0 µM) of the same compound?
A: Its growth inhibition is 96% (active).

Q: And the growth inhibition ([12]; at 1.2 µM)?
A: The growth inhibition was 2% (inactive).

Q: What about the growth inhibition ([12]; at 3.7 µM) of the same compound?
A: Its growth inhibition is 4% (inactive).

Q: And the growth inhibition ([12]; at 11.0 µM)?
A: The growth inhibition was 10% (inactive).

Q: And the growth inhibition ([12]; at 33.0 µM)?
A: The growth inhibition was 43% (inactive).

Q: And the growth inhibition ([12]; at 100.0 µM)?
A: The growth inhibition was 96% (active).

Q: And the growth inhibition ([13]; at 1.2 µM)?
A: The growth inhibition was 0% (inactive).

Q: What about the growth inhibition ([13]; at 3.7 µM) of the same compound?
A: Its growth inhibition is 4% (inactive).

Q: And the growth inhibition ([13]; at 11.0 µM)?
A: The growth inhibition was 12% (inactive).

Q: What about the growth inhibition ([13]; at 33.0 µM) of the same compound?
A: Its growth inhibition is 36% (inactive).

Q: And the growth inhibition ([13]; at 100.0 µM)?
A: The growth inhibition was 92% (active).

Q: What about the growth inhibition ([14]; at 1.2 µM) of the same compound?
A: The growth inhibition was 2% (inactive).

Q: And the growth inhibition ([14]; at 3.7 µM)?
A: The growth inhibition was 5% (inactive).

Q: And the growth inhibition ([14]; at 11.0 µM)?
A: Its growth inhibition is 13% (inactive).

Q: And the growth inhibition ([14]; at 33.0 µM)?
A: The growth inhibition was 41% (inactive).

Q: And the growth inhibition ([14]; at 100.0 µM)?
A: The growth inhibition was 88% (active).

Q: And the growth inhibition [15, 17]?
A: The growth inhibition was -23% (inactive) and 18% (inactive).

Q: What about the growth inhibition [15, 18] of the same compound?
A: Its growth inhibition is 93% (active) and 74% (active).

Q: And the growth inhibition ([15]; at 50.0 µM)?
A: The growth inhibition was 95.2% (active) and 82.2% (active).

Q: What about the growth inhibition ([16]; at 1.2 µM) of the same compound?
A: The growth inhibition was 42% (inactive).

Q: And the growth inhibition ([16]; at 3.7 µM)?
A: Its growth inhibition is 41% (inactive).

Q: And the growth inhibition ([16]; at 11.0 µM)?
A: The growth inhibition was 41% (inactive).

Q: And the growth inhibition ([16]; at 33.0 µM)?
A: The growth inhibition was 62% (inactive).

Q: What about the growth inhibition ([16]; at 100.0 µM) of the same compound?
A: Its growth inhibition is 97% (active).
